Measurements from PubChem BioAssay AID1159580 (chemical genetic matrix, 2015).
The whole screen tested about 5,500 compounds, of which about 2,000 (36%) were called active. Another 18% or so got no clear call; they are omitted. Rule as the data show it: active = normalized growth mostly below about 0.91 (no sharp cut-off); inconclusive = no clear call, values can overlap the other calls; inactive = mostly above about 0.92. The list shows a part of the results.

Experiment: chemical genetic growth profiling, strain panel (AID 1159580);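 also: tested at 20 µM; growth read once vehicle control cultures reached saturation at 30 °C; 1 = growth at the plate median or of vehicle wells; lower values mean less growth of the strain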
Conditions: S. cerevisiae deletion strains, growth OD

Measured: normalized growth

CS(=O)(=O)c1ccc([C@@H](O)[C@H](CF)NC(=O)C(Cl)Cl)cc1
inactive: locus YHR030C, strain SLT2, hits give low values 1.03 | locus YHR079C, strain IRE1, hits give low values 0.953 | locus YJL095W, strain BCK1, hits give low values 0.973 | locus YJR066W, strain TOR1, hits give low values 0.956 | locus YLR113W, strain HOG1, hits give low values 0.935 | locus YNL183C, strain NPR1, hits give low values 0.909 | locus YOR231W, strain MKK1, hits give low values 0.969 | locus YPL256C, strain CLN2, hits give low values 0.943
